Whole data set: some 33,000 sequences, median “e-score” near -0.053, cut for the highest 2% near 0.38. For the sample, the highest values were picked, then their nearest neighbours and some sequences at random.
target: T1, SIX1 homeodomain (reference allele) (human, UniProt Q15475 108-198); assay: universal protein binding microarray; Universal all-10-mer PBM (8x60K, AMADID 030236), 300 nM GST-tagged protein, Alexa Fluor 488 anti-GST; buffer, salt, pH and temperature not stated (as in Berger); high values mean tight binding; conditions: protein: ivt; tags: N-terminal GST; dsDNA, one strand shown
T1 sequence: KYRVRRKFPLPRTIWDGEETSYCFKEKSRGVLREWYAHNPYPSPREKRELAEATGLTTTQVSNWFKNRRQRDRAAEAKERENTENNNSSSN
Procedure, shortened: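 Homeodomains fused to GST were made by in vitro transcription/translation and measured by anti-GST western blot with a recombinant GST standard curve. At 300 nM final concentration, they were applied in duplicate to universal 'all 10-mer' protein binding microarrays (8×60K format).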

| Sequence | binding signal |
| --- | --- |
| ATCATATA | 0.271 ± 0.0327 E-score |
| GGGATCCA | 0.375 ± 0.0614 E-score |
| CGGATAGC | 0.382 ± 0.00849 E-score |
| ATCAATCG | 0.266 ± 0.0101 E-score |
| AATTGATC | 0.291 ± 0.0151 E-score |
| AATACCCC | 0.4268 ± 0.000757 E-score |
| CGGATACA | 0.446 ± 0.0132 E-score |
| ACAATATC | 0.309 ± 0.0486 E-score |
| GTATTAAA | 0.246 ± 0.142 E-score |
| CCTATACC | 0.311 ± 0.00556 E-score |
| GAATACTC | 0.155 ± 0.0382 E-score |
| AGTATTAC | 0.188 ± 0.0763 E-score |
| GTATAGAC | 0.276 ± 0.00412 E-score |
| TGGATCAA | 0.3057 ± 0.00301 E-score |
| TAGGATCA | 0.409 ± 0.017 E-score |
| CATGATCA | 0.177 ± 0.0294 E-score |
| GGGATATA | 0.433 ± 0.0145 E-score |
| CATGGATA | 0.3 ± 0.00508 E-score |
| GGATCGCA | 0.366 ± 0.0387 E-score |
| CGAATATC | 0.308 ± 0.00674 E-score |
| CAGTGATC | 0.382 ± 0.0157 E-score |
| TCATCTCA | 0.298 ± 0.0135 E-score |
| ATACCGGA | 0.381 ± 0.0112 E-score |
| AAGATCCT | 0.326 ± 0.0346 E-score |
| ATCAAGCA | 0.174 ± 0.047 E-score |

| Sequence | binding signal |
| --- | --- |
| ATCTGGCC | 0.181 ± 0.0229 E-score |
| GATCGCAC | 0.253 ± 0.0507 E-score |
| GATAATGA | 0.174 ± 0.0154 E-score |
| GATATGCA | 0.4032 ± 0.00302 E-score |
| ATCCTGGG | 0.235 ± 0.00999 E-score |
| ACCGTATC | 0.449 ± 0.00906 E-score |
| AATATCTA | 0.259 ± 0.0807 E-score |
| ACACCTAC | 0.191 ± 0.0849 E-score |
| CCACGATA | 0.324 ± 0.0401 E-score |
| ATGGAGGA | 0.155 ± 0.0279 E-score |
| ATACCCCG | 0.4703 ± 0.00344 E-score |
| AGGGATAC | 0.4148 ± 0.000559 E-score |
| ATCGCATA | 0.287 ± 0.0238 E-score |
| CTATATCC | 0.366 ± 0.00388 E-score |
| ACACCCCG | 0.353 ± 0.0394 E-score |
| CATCGGGA | 0.164 ± 0.0507 E-score |
| TATATCCA | 0.335 ± 0.0312 E-score |
| TCAGATGA | 0.3071 ± 0.00299 E-score |
| CCCCATCA | 0.152 ± 0.0305 E-score |
| TACCTCGA | 0.159 ± 0.0128 E-score |
| ACACCTAA | 0.261 ± 0.0204 E-score |
| ATCACCGC | 0.191 ± 0.00595 E-score |
| ATACCGCC | 0.418 ± 0.0211 E-score |
| CACCGGCA | 0.188 ± 0.0219 E-score |
| GTGGGATA | 0.348 ± 0.0178 E-score |

| Sequence | binding signal |
| --- | --- |
| CACTCCGG | 0.195 ± 0.0209 E-score |
| ATCCGGTG | 0.405 ± 0.026 E-score |
| GGTATAGA | 0.3008 ± 0.001 E-score |
| ACTAGGAT | 0.187 ± 0.0427 E-score |
| AGACCATA | 0.19 ± 0.0814 E-score |
| ATCCTTCG | 0.228 ± 0.0545 E-score |
| CCAGATCG | 0.292 ± 0.0492 E-score |
| TAGTGATA | 0.415 ± 0.0394 E-score |
| CCTATCAG | 0.326 ± 0.00869 E-score |
| TCCCCTCA | 0.175 ± 0.0645 E-score |
| ATCCGAAC | 0.278 ± 0.0321 E-score |
| TATCAGCA | 0.327 ± 0.0344 E-score |
| ATTGAATA | 0.196 ± 0.0188 E-score |
| TAGAGATA | 0.268 ± 0.0459 E-score |
| CTTGGATA | 0.236 ± 0.024 E-score |
| AGATATCA | 0.451 ± 0.0439 E-score |
| ACGATAGC | 0.217 ± 0.0418 E-score |
| AGTGAGAC | 0.198 ± 0.0551 E-score |
| GTCTCGTA | 0.172 ± 0.0154 E-score |
| ATACTTGC | 0.215 ± 0.0473 E-score |
| TATCACCA | 0.42 ± 0.031 E-score |
| CGGATAAA | 0.275 ± 0.0785 E-score |
| GTGTCACA | 0.375 ± 0.0203 E-score |
| GGGCTATA | 0.2005 ± 0.00146 E-score |
| CGTTATAC | 0.204 ± 0.0355 E-score |

| Sequence | binding signal |
| --- | --- |
| ATACCAAT | 0.3482 ± 0.0028 E-score |
| ATCAGGGG | 0.307 ± 0.019 E-score |
| AGTTGATC | 0.23 ± 0.0154 E-score |
| GATCAACC | 0.319 ± 0.0399 E-score |
| CTATATTA | 0.152 ± 0.0427 E-score |
| AGACTATA | 0.204 ± 0.0102 E-score |
| CGTATCCC | 0.389 ± 0.00815 E-score |
| GATTATCC | 0.329 ± 0.00414 E-score |
| CCAATTAG | 0.188 ± 0.014 E-score |
| GGATGGTA | 0.214 ± 0.0386 E-score |
| CACATATA | 0.165 ± 0.0792 E-score |
| GGTAGATA | 0.336 ± 0.0074 E-score |
| AGATGATA | 0.432 ± 0.0425 E-score |
| CCGGGATA | 0.305 ± 0.0131 E-score |
| CCGATCTC | 0.316 ± 0.0192 E-score |
| CGATACAG | 0.313 ± 0.044 E-score |
| ATCGCACG | 0.2071 ± 0.000375 E-score |
| ATGATCGG | 0.294 ± 0.0125 E-score |
| AACTGATC | 0.286 ± 0.0372 E-score |
| CGTATTTA | 0.169 ± 0.0073 E-score |
| ATCCGGGG | 0.418 ± 0.0155 E-score |
| AAGTATAC | 0.338 ± 0.0623 E-score |
| AGGATCCA | 0.346 ± 0.0238 E-score |
| GTACACGA | 0.165 ± 0.0933 E-score |
| TATCTGCA | 0.284 ± 0.0307 E-score |

| Sequence | binding signal |
| --- | --- |
| ATTTGATC | 0.215 ± 0.0531 E-score |
| AGTATCGC | 0.435 ± 0.0231 E-score |
| CTACGATA | 0.321 ± 0.0303 E-score |
| GATAGTGA | 0.231 ± 0.0159 E-score |
| ATGGTGTC | 0.435 ± 0.0115 E-score |
| CACCTATC | 0.266 ± 0.0455 E-score |
| ATTACATC | 0.248 ± 0.072 E-score |
| CAACACCA | 0.282 ± 0.0199 E-score |
| GCCGATAC | 0.42 ± 0.0113 E-score |
| CCGGTGTA | 0.332 ± 0.0356 E-score |
| CATCCGAC | 0.209 ± 0.0838 E-score |
| CCGATAAC | 0.239 ± 0.00451 E-score |
| ATAAATAC | 0.163 ± 0.0133 E-score |
| TAAGGATA | 0.276 ± 0.0458 E-score |
| CCTGGATA | 0.313 ± 0.0384 E-score |
| ATACTTCC | 0.241 ± 0.0829 E-score |
| AAGTATTA | 0.254 ± 0.109 E-score |
| CTAGACAC | 0.158 ± 0.012 E-score |
| GTAATCTA | 0.15 ± 0.0468 E-score |
| CTGAAACC | 0.155 ± 0.0131 E-score |
| ACACCATA | 0.302 ± 0.022 E-score |
| GCTATCTA | 0.169 ± 0.00501 E-score |
| CGTGTATA | 0.247 ± 0.0518 E-score |
| GATCAGGA | 0.339 ± 0.0411 E-score |
| CATAAGAA | 0.178 ± 0.0241 E-score |

| Sequence | binding signal |
| --- | --- |
| GGATATGA | 0.356 ± 0.0113 E-score |
| ATTGGATC | 0.365 ± 0.0365 E-score |
| CTGTATCC | 0.387 ± 0.0293 E-score |
| ATAATATG | 0.27 ± 0.0724 E-score |
| CGGTGTCC | 0.352 ± 0.0179 E-score |
| GTATCGCA | 0.431 ± 0.0148 E-score |
| ATATGGGA | 0.319 ± 0.00531 E-score |
| TACCTATA | 0.289 ± 0.0262 E-score |
| ACATATCC | 0.381 ± 0.0241 E-score |
| GCGATAGC | 0.165 ± 0.0972 E-score |
| GCATATCA | 0.449 ± 0.0321 E-score |
| AACGGATA | 0.421 ± 0.0091 E-score |
| ACCCCGTA | 0.209 ± 0.0622 E-score |
| AGATATTA | 0.234 ± 0.119 E-score |
| AATGTGAT | 0.178 ± 0.0316 E-score |
| ACAATATG | 0.239 ± 0.0268 E-score |
| AGTGATCG | 0.25 ± 0.00845 E-score |
| AATGATAC | 0.467 ± 0.0253 E-score |
| TATATCAA | 0.361 ± 0.0752 E-score |
| CTCAGATC | 0.27 ± 0.00864 E-score |
| GGATACCA | 0.426 ± 0.0353 E-score |
| GATAGTTA | 0.153 ± 0.035 E-score |
| ATCCACGG | 0.187 ± 0.0301 E-score |
| GATCGTAA | 0.216 ± 0.0203 E-score |
| GGATATCA | 0.487 ± 0.00885 E-score |

| Sequence | binding signal |
| --- | --- |
| ATTGACAC | 0.3147 ± 0.00157 E-score |
| GGTGTCTA | 0.35 ± 0.0308 E-score |
| GTATTACA | 0.227 ± 0.0055 E-score |
| CCGTCTCG | 0.232 ± 0.00359 E-score |
| AATAGTAT | 0.251 ± 0.0966 E-score |
| TGACCCCA | 0.198 ± 0.0237 E-score |
| AGATAGGA | 0.175 ± 0.0479 E-score |
| AGGGGTAG | 0.214 ± 0.0325 E-score |
| CGTATATA | 0.253 ± 0.0289 E-score |
| ATCTAATA | 0.237 ± 0.0442 E-score |
| CCATATAG | 0.211 ± 0.0217 E-score |
| CTATTATC | 0.189 ± 0.0626 E-score |
| TATCGATA | 0.342 ± 0.0612 E-score |
| ACTAGATC | 0.181 ± 0.003 E-score |
| CATATAGA | 0.183 ± 0.00672 E-score |
| GATCAAAC | 0.193 ± 0.0111 E-score |
| ATATCTCG | 0.378 ± 0.0423 E-score |
| CGGATCCC | 0.399 ± 0.0592 E-score |
| AACGGTGT | 0.253 ± 0.00261 E-score |
| AATACCTA | 0.289 ± 0.0733 E-score |
| GCTATATA | 0.2534 ± 0.00173 E-score |
| GCATACGA | 0.157 ± 0.0596 E-score |

From article PMC10668032, “Altered binding affinity of SIX1-Q177R correlates with enhanced WNT5A and WNT pathway effector expression in Wilms tumor”
